Screening results (PubChem BioAssay)
Rows were chosen to be rich in hits. Some 5.1% of all compounds tested hit in one or more screens of this group.
Tau fibril FP – tau fibrillization inhibition (FP); K18 P301L tau heparin fibrillization, Alexa594 FP, 6 h; 280,000 tested, 0.39% active; Potency, µM (top dose mostly 57.7 µM), inactives show at the highest dose activity, negative = inhibition, actives largely listed as inhibitors; P10636; further: potency means the concentration at half of the fitted maximal effect; nearly all actives have a fitted effect of over 55% in size
Target sequence (P10636 561-689 P618L limits assumed): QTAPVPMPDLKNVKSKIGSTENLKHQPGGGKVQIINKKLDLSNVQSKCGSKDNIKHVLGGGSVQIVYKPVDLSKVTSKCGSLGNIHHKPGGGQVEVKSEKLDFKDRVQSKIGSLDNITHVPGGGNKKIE
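K18 P301L tau (15 uM unlabeled/0.24 uM Alexa 594-labeled, final) + compound + heparin 20 uM final; 100 mM NaOAc pH 7; 6 hr 37 C; ThT 30 uM final added, 1 hr RT; FP ex 555/em 632 nm.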
NPSR antagonist – neuropeptide S receptor (human) antagonism, cAMP; 220,000 tested, 1% active; Potency, µM (titrated, usually from 38.3 µM), for the others: top-dose activity change, negative = inhibition, usual class: inhibitors; CHO-NPSR cells, cAMP TR-FRET, antagonist mode; Q6W5P4; AID 1461; further: potency means the concentration at half of the fitted maximal effect; nearly all actives have a fitted effect of over 50% in size
PNC assembly inh – perinucleolar compartment assembly inhibition. PC3M PTB-GFP, PNC prevalence imaging, 16 h; stronger effect = lower value. activity change (PNC), negative = inhibition, % at 10 µM. 140,000 tested, 3.1% active. AID 2417;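 active means readout at or below -70, meaning at least 70% loss of cells showing the perinucleolar compartment, a nuclear body marking cancer cells; inconclusive means readout between -30 and a set limit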;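 further: plate controls were DMSO wells for no effect and camptothecin positive control wells for full effect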
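Compounds are pinned in duplicate onto adhered PC3M cells stably expressing GFP-tagged PTB and incubated 16 h at 37 C. Cells are then fixed, nuclei stained with Hoechst, and PNC-positive cells counted.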
Tau ThT inhib – blocks human tau fibril formation measured by thioflavin T. P10636. recombinant tau K18 P301L, heparin-induced fibrillization, ThT fluorescence. Potency, µM (doses to about 57.4 µM), for inactives: top-dose activity, negative = inhibition, actives largely listed as inhibitors. 270,000 tested, 2.1% active; further: potency means the concentration at half of the fitted maximal effect; nearly all actives have a fitted effect of over 55% in size
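Heparin-induced fibrillization of the P301L-mutant K18 repeat-domain fragment of human tau was followed by ThT binding in quantitative high-throughput format.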
Tau fluor counter – counter-screen for tau fibril formation inhibitors; tau K18 P301L Alexa594 fluorescence, heparin fibrillization; Potency, µM (doses to about 57.7 µM), for inactives: at the top dose activity change, negative = decrease; 280,000 tested, 0.93% active; further: potency means the concentration at half of the fitted maximal effect; nearly all actives have a fitted effect of over 55% in size
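Human tau K18 P301L (15 uM unlabeled, 0.24 uM Alexa 594-labeled) in 100 mM sodium acetate pH 7 with 20 uM heparin, 6 hr at 37 C. ThT 30 uM added, 1 hr ambient; Alexa 594 FP and total fluorescence read at 555/632 nm.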
KDM4E inh – inhibitors of human JMJD2E histone demethylase; 230,000 tested, 1.6% active; Potency, µM (highest dose often 57.1 µM), without a hit: top-dose activity change, negative = inhibition, hits mostly inhibitors; JMJD2E catalytic domain, FDH-coupled NADH fluorescence (FDH is formaldehyde dehydrogenase); B2RXH2; active means well fitted inhibition curve with a large enough effect, not every such curve was filed as active; inconclusive means small, poorly fitted or top-dose-only effect, or another doubt; inactive means no such curve, though single readings can be large or run the other way;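 further: potency means the concentration at half of the fitted maximal effect; 0% = wells with enzyme and -100% = buffer wells without enzyme; nearly all actives have a fitted effect of over 50% in size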
Target sequence (B2RXH2 1-337 limits assumed): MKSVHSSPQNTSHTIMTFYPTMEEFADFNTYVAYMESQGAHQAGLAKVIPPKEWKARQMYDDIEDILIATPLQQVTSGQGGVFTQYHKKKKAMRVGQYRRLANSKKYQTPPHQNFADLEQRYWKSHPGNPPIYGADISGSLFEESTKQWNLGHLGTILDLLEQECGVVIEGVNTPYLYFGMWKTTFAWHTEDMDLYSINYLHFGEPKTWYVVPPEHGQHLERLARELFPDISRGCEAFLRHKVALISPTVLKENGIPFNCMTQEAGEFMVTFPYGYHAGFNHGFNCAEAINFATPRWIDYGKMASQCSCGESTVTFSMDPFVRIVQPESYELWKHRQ
* hit, by the source's call; ? = inconclusive; . = no result given; [ ] = remark or other dose. Unless noted, the call rests on the fitted dose curve; in most records, active means well fitted curve in the direction sought with a large enough effect; inconclusive means small, poorly fitted or top-dose-only effect, or another doubt; inactive means no such curve, though single readings can be large; an effect the other way counts as inactive or inconclusive. Unless noted, on the % scale 0 is the no-effect control and ±100 the full control effect.

SMILES	Tau fibril FP	NPSR antagonist	PNC assembly inh	Tau ThT inhib	Tau fluor counter	KDM4E inh
Cc1c(Cl)cccc1NC(=O)C(CCS(C)(=O)=O)N1Cc2ccccc2C1=O (stereo not given)	1.5%	.	.	6.2%	0.3%	.
Cc1cccc2c1-c1sc(C(=O)N(C)c3cccc(Cl)c3)cc1CO2	0.9%	.	.	?	?	.
CCOc1cc(C2NC(=O)c3c(sc4c3CCN(C)C4)N2)ccc1OC(=O)c1ccccc1Cl (stereo not given)	0.4%	.	.	?	-4.7%	.
CC(C)OCCCNc1ncnc2sc3c(c12)CCCC3	2.7%	.	.	-9.1%	-7.4%	.
CCC(c1nnc(SCC(=O)Nc2cc(Cl)ccc2C#N)n1C1CCCCC1)N(C)C (stereo not given)	-1.5%	0.6%	-107.2*	0.4%	3.3%	-7.1%
Cn1c(N/N=C/c2c[nH]c3ccccc23)nc2ccccc21	5.7%	-15.8%[46.1 µM]	15.1	4.47µM*	15.8µM*[quencher]	?
CCOc1ccccc1NC(=O)Cn1c(=O)oc2cc(S(=O)(=O)NCc3ccccc3)ccc21	-8.3%	.	.	-0.6%	-8.8%	.
Cc1ccc(CSc2ncc(Cl)c(C(=O)Nc3nc4ccc(C)cc4s3)n2)cc1	-6.3%	.	.	1.6%	-3.8%	.
COC(=O)c1c(NC(=O)c2nc3ccccc3s2)sc2c1CCN(C(C)=O)C2	-5.2%	?	34.6	15.8µM*	-22.5%	-1.1%
Cc1ccc(S(=O)(=O)NCC2CCC(C(=O)NCc3ccc(F)cc3)CC2)cc1 (stereo not given)	-14.0%	.	.	0.1%	-11.1%	.
CC1=NC(=O)C(N=Nc2cccc(C(=O)O)c2)N1c1ccccc1 (stereo not given)	4.5%	-16.2%[46.1 µM]	18.8	15.8µM*	-15.1%	0.9%
CC(C)C(=O)NC(=S)Nc1ccccc1C(=O)NC1CCCCC1	-5.0%	6.7%	-113.8*	1.4%	7.1%	-1.6%
CCCN(CCC)S(=O)(=O)c1ccc(NC(=O)c2cc(C(=O)OC)cc([N+](=O)[O-])c2)cc1	12.8%	-9.1%[46.1 µM]	20.5	-3.2%	8.91µM*[quencher]	3.2%
Cc1cccc(N2CCN(C(=O)c3ccc4nc(N5CCC(C)CC5)sc4c3)CC2)c1C	-3.1%	.	.	?	-13.5%	.
CCCC(=O)NC(NC(=S)Nc1ccc(S(N)(=O)=O)cc1)C(Cl)(Cl)Cl (stereo not given)	-4.9%	24.4%	-28.4	0.6%	-5.4%	0.6%
Cc1ccnc(N2C(=O)c3cccc4c([N+](=O)[O-])ccc(c34)C2=O)c1	0.6%	10µM*	28.0	?	?	-28.3%
COc1ccccc1NC(=S)NNC(=O)c1nn(C)cc1Cl	-3.5%	-11.9%[46.1 µM]	-17.6	-15.9%	-11.9%	10µM*
COc1ccc(/C=N/NC(=O)C(C)n2cnc3ccccc3c2=O)cc1 (stereo not given)	0.6%	-5.5%	-119.3*	-6.0%	-6.1%	-1.0%
Cc1cc(-c2csc(N)n2)c(C)n1Cc1ccco1	-13.4%	-40.2%	.	15.8µM*	?	-2.5%
CC(=O)Nc1ccc(NC(=O)c2cnn(-c3ccccc3)c2C2CCN(C(=O)OC(C)(C)C)CC2)cc1	-7.0%	.	.	?	?	.
O=C(CSc1c2c(nc3ccc(Cl)cc13)CCCC2)N1CCN(c2cccc(Cl)c2)CC1	-13.3%	.	.	?	-7.4%	.
CCCCSc1nc2[nH]ncc2c(=O)[nH]1	1.7%	10.7%	?	2.3%	3.5%	-8.0%
O=C(Nc1ccc(F)cc1)Nc1ccc(N2CCOCC2)c2nonc12	13.8%	-5.8%	.	2.82µM*	-22.7%	-5.4%
Cc1ccc2nc(-c3ccc(O)cc3)c(Nc3ccc4c(c3)OCCO4)n2c1	16.3%	-2.9%[46.1 µM]	-5.1	?	25.1µM*[quencher]	?
CCOP(=O)(OCC)/C(C#N)=C/c1ccc([N+](=O)[O-])cc1	3.2%	2.6%	.	-17.2%	-5.4%	8.91µM*
CCOc1ccc(NC(=O)c2cnc3sc(N4CCOCC4)nn3c2=O)cc1	6.2%	.	.	-3.9%	1.1%	.
CCc1ccc(S(=O)(=O)Nc2cccc(-c3ccc(N4CCCCC4)nn3)c2)s1	-3.5%	.	.	3.9%	-21.1%	.
COc1cccc(NC(=O)C2CCCN2S(=O)(=O)c2ccc3nc(-c4ccccc4)[nH]c3c2)c1 (stereo not given)	-15.4%	.	.	-10.6%	-11.1%	.
